# Measurements: the supplement of paper PMC10515830
# Counter-ions that a name gives are not always drawn.
# System: Danio rerio larvae (5 dpf)
# Assay: difference in combined optomotor response to red, green and blue moving lines vs DMSO (percentage points); higher = stronger optomotor response than DMSO
# Conditions: 10 µM; exposure time 6 h
# Outline: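 Library compounds were tested at 10 µM final in 100 µL egg water on wild-type 5 dpf zebrafish larvae in 96-well plates for 6 h, with 48 larvae per compound. After 3 h, plates at 28.5 ℃ were imaged every 6 s during a 3-h run of moving lines and 100 ms, 400Hz tones. Behaviours were quantified by Z-LaP Tracker and reported as the compound mean less the vehicle control mean, in percentage points.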
row,SMILES,difference
1,CC(C)NCC(O)c1ccc(NS(C)(=O)=O)cc1 (configuration not stated) [Sotalol (hydrochloride)],-2.43
2,CO[C@H]1C[C@@H]2CC[C@@H](C)[C@@](O)(O2)C(=O)C(=O)N2CCCC[C@H]2C(=O)O[C@H]([C@H](C)C[C@@H]2CC[C@@H](O)[C@H](OC)C2)CC(=O)[C@H](C)/C=C(\C)[C@@H](O)[C@@H](OC)C(=O)[C@H](C)C[C@H](C)/C=C/C=C/C=C/1C [Rapamycin],3.4
3,CC(C(=O)O)c1cccc(C(=O)c2ccccc2)c1 (racemic) [(±)-Ketoprofen],11.1
4,CC(=O)O[C@H]1Cc2ccccc2N(C(N)=O)c2ccccc21 [Eslicarbazepine Acetate],-2.32
5,CCN[C@H]1C[C@H](C)S(=O)(=O)c2sc(S(N)(=O)=O)cc21 [Dorzolamide (hydrochloride)],3.26
6,O=C(C1CCCCC1)N1CC(=O)N2CCc3ccccc3C2C1 (configuration not stated) [Praziquantel],10.4
7,CC(=O)NO [Acetohydroxamic Acid],-4.35
8,OC(c1cc(C(F)(F)F)nc2c(C(F)(F)F)cccc12)C1CCCCN1 (configuration not stated) [Mefloquine (hydrochloride)],-0.0553
9,CC(C)NCC(O)COc1ccc(CC(N)=O)cc1 (racemic) [(±)-Atenolol],1.82
10,C[C@@H]1NC(=O)[C@@H](N)CNC(=O)[C@H](C2CCNC(=N)N2)NC(=O)/C(=C/NC(N)=O)NC(=O)[C@H](CNC(=O)CC(N)CCCN)NC1=O.N=C1NCC[C@H]([C@@H]2NC(=O)/C(=C/NC(N)=O)NC(=O)[C@H](CNC(=O)C[C@@H](N)CCCN)NC(=O)[C@H](CO)NC(=O)[C@@H](N)CNC2=O)N1 [Capreomycin (sulfate)],3.54
11,CC(C)(C(=O)O)c1ccc(C(O)CCCN2CCC(C(O)(c3ccccc3)c3ccccc3)CC2)cc1 (configuration not stated) [Fexofenadine (hydrochloride)],5.51
12,CCCCC[C@H](O)/C=C/[C@@H]1[C@H]2C/C(=C/CCCC(=O)O)O[C@H]2C[C@H]1O [Prostaglandin I2 (sodium salt)],4.02
13,O=P(O)(O)C(O)(Cn1ccnc1)P(=O)(O)O [Zoledronic Acid (hydrate)],6.76
14,Cc1ccc(O)c([C@H](CCN(C(C)C)C(C)C)c2ccccc2)c1 [Tolterodine (tartrate)],-10.6
15,O=C(O)C1(C(=O)O)CCC1.[NH2-].[NH2-].[Pt+2] [Carboplatin],-2.73
16,Nc1nc(NC2CC2)c2ncn([C@H]3C=C[C@@H](CO)C3)c2n1 [Abacavir (sulfate)],5.64
17,CC(=O)N(O)CCCCCNC(=O)CCC(=O)N(O)CCCCCNC(=O)CCC(=O)N(O)CCCCCN [Deferoxamine (mesylate)],2.91
18,CCNC(=O)[C@@H]1CCCN1C(=O)[C@H](CCCNC(=N)N)NC(=O)[C@H](CC(C)C)NC(=O)[C@@H](CC(C)C)NC(=O)[C@H](Cc1ccc(O)cc1)NC(=O)[C@H](CO)NC(=O)[C@H](Cc1c[nH]c2ccccc12)NC(=O)[C@H](Cc1c[nH]cn1)NC(=O)[C@@H]1CCC(=O)N1 [Leuprorelin (acetate)],4.92
19,COc1cc2ncnc(Nc3ccc(F)c(Cl)c3)c2cc1NC(=O)/C=C/CN1CCCCC1,6.72
20,COCCCC/C(=N\OCCN)c1ccc(C(F)(F)F)cc1 [Fluvoxamine (maleate)],5.3
21,CC(C)N(CCCCOCC(=O)NS(C)(=O)=O)c1cnc(-c2ccccc2)c(-c2ccccc2)n1,2.84
22,CC[C@H]1OC(=O)[C@H](C)[C@@H](O[C@H]2C[C@@](C)(OC)[C@@H](O)[C@H](C)O2)[C@H](C)[C@@H](O[C@@H]2O[C@H](C)C[C@H](N(C)C)[C@H]2O)[C@](C)(O)C[C@@H](C)C(=O)[C@H](C)[C@@H](O)[C@]1(C)O [Erythromycin],9.53
23,N[C@H](C(=O)O)[C@H](O)c1ccc(O)c(O)c1 [Droxidopa],2.12
24,Oc1ncnc2[nH]ncc12 [Allopurinol],1.46
25,Clc1ccc(CCC(Cn2ccnc2)Sc2c(Cl)cccc2Cl)cc1 (configuration not stated) [Butoconazole (nitrate)],-16.7
26,CNC(=C[N+](=O)[O-])NCCSCc1csc(CN(C)C)n1 [Nizatidine],2.72
27,CC(=O)OCC(=O)[C@@]12N=C(C)O[C@@H]1C[C@H]1[C@@H]3CCC4=CC(=O)C=C[C@]4(C)[C@H]3[C@@H](O)C[C@@]12C [Deflazacort],13.9
